Bioassay records as filed in PubChem BioAssay.
USP30 block: inhibitors of human USP30 deubiquitinase; Ubiquitin carboxyl-terminal hydrolase 30 (Homo sapiens), Q70CQ3; 47,000 compounds, 5.3% hits; inhibition, % at 25 µM; purified USP30, Ub-rhodamine cleavage fluorescence
Target sequence (Q70CQ3 whole entry, looked up): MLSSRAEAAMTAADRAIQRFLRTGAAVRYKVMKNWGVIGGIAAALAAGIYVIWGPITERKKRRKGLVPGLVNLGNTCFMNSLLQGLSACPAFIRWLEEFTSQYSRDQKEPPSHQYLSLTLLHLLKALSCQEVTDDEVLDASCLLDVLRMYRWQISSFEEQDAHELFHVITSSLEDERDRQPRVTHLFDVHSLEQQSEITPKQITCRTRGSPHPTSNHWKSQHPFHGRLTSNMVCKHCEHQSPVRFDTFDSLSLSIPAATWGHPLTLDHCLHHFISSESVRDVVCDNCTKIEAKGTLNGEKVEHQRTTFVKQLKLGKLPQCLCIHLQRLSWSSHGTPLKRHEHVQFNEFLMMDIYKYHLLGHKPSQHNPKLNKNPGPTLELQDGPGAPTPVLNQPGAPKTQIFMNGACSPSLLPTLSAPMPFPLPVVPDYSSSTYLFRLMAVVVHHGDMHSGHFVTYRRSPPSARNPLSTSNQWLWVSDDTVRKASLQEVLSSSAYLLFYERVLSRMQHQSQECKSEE
USP17 block: inhibitors of human USP17 deubiquitinase | Ubiquitin carboxyl-terminal hydrolase 17-like protein 5 (Homo sapiens), A8MUK1 | purified USP17, Ub-rhodamine cleavage fluorescence, 3 h | inhibition, % at 50 µM | 47,000 compounds, 6.5% hits
USP28 block: inhibitors of human USP28 deubiquitinase. Ubiquitin carboxyl-terminal hydrolase 28 (Homo sapiens), Q96RU2. 47,000 compounds, 3% hits. inhibition, % at 25 µM. purified USP28, Ub-rhodamine cleavage fluorescence, 30 min
Each line names hits and unclear results; the compound was inactive in the other large screens. In the library only some 11% were active in any assay of this set; here they are far more common. Cut-off read from the data, not from the text of the source: active = inhibition above about 30%; inactive = the rest.

O=c1cc(-c2cncc(-c3cc4ccccc4o3)c2)nc(-c2ccccc2)[nH]1	none
COc1cccc(CC(=O)NC2CCN(c3ccc(F)cc3)C2=O)c1 (configuration not stated)	none (no result: USP17 block)
O=C(COc1cccc(C(=O)NCc2ccccc2)c1)Nc1ccc(Oc2ccccc2)cc1	USP30 block 56, USP17 block 40
Cc1ccc([C@H]2C[C@@H](O)[C@@H](O)[C@@H]2NC(=O)c2ccccc2)cc1	USP30 block 37
COC(=O)c1cccc(N2Cc3cccc(OC)c3OCC2=O)c1	none
Cc1cc(-c2cn[nH]c2C2CC2)on1	none
O=S(=O)(c1cc(-c2nnc(C3CCCC3)o2)co1)N1CCCC1	none
O=c1oc(-c2cccs2)ns1	none
Cc1cnc(C(=O)N2CCc3nc(C(=O)Nc4ccccc4)sc3CC2)cn1	none (no result: USP30 block, USP28 block)
CS(=O)(=O)c1cnc2ncnn2c1C1CCCN(C(=O)C2CCCC2)C1 (configuration not stated)	none
COc1ccc(CCNC(=O)COc2cc(C)c3ccc(OC)cc3n2)cc1	USP17 block 46
O=C1CC(c2noc(-c3ccncc3)n2)CN1c1ccc(F)cc1 (configuration not stated)	none (no result: USP17 block)
COc1ccc(S(=O)(=O)Nc2ccc3c(c2)N(C(C)=O)CC3)cc1OC	none
CC(=O)Nc1cc(-c2cccc(CO)c2)cn2c(-c3ccc(S(C)(=O)=O)cc3)cnc12	none
CCOC(=O)c1cccc(NC(=O)Cc2nc(-c3ccc(OC)cc3)no2)c1	none
Cc1cccc(NC(=O)N2CCCn3c(nc4ccccc43)C2)c1	none (no result: USP17 block)
COc1ccc(NC(=O)CN2C(=O)CC(c3ccccc3)S(=O)(=O)c3ccccc32)cc1 (configuration not stated)	USP17 block 31
CC(C)Cc1nc2oc3c(NCCCO)ncnc3c2c2c1CCC2	none
COc1cccc(N2C(=O)c3cccnc3C2Nc2ccc(C)cc2)c1 (configuration not stated)	none
CCc1nc(Nc2ccc3c(c2)SC2=NCCN23)c2oc3ccccc3c2n1	USP30 block 41.3, USP17 block 61.4, USP28 block 62.7
COc1ccc(Cl)cc1NC(=O)C1C2C(=O)N(c3ccc4c(c3)OCO4)C(=O)C2C2c3ccccc3C=CN12 (configuration not stated)	none
Cc1cc(-c2ncc(C)[nH]2)nc(CC2CCN(C(=O)C3CCC3)CC2)n1	none
CN(C)CC(=O)N1CCC2(CC1)CN(C(=O)c1ccc3[nH]ccc3c1)Cc1ccccc1O2	none
COc1cccc(NC(=O)c2ccc(SCCN3CCOCC3)nc2)c1	USP28 block 40.3
Cc1oc(CNC(=O)Cc2c(F)cccc2Cl)nc1C(=O)N1CCC(C)CC1	none
CN(C)S(=O)(=O)c1ccc(S(=O)(=O)NCCc2ccc3c(c2)OCO3)cc1	USP30 block 45
CCC(NC(=O)c1ccc2c(c1)OCO2)c1ccccc1 (configuration not stated)	none
CC(C)c1ccc(NC(=O)c2ccc(C3Nc4ccccc4S(=O)(=O)N3)cc2)cc1 (configuration not stated)	USP30 block 50.5, USP17 block 64.8
Cc1ccc(NC(=O)COC(=O)Cn2cnc3c2c(=O)n(C)c(=O)n3C)cc1F	none
CCN1C(=O)C(C)(C(=O)Nc2ccccc2OC)Oc2cccnc21 (configuration not stated)	none
O=S(=O)(O)c1ccc(Cc2ncc(C(F)(F)F)cc2Cl)s1	none
Cc1ccc(Cn2c(=O)c3ncccc3n(CC(=O)NCc3ccc(F)cc3)c2=O)cc1	USP30 block 84.0, USP17 block 76.6, USP28 block 78.4
Brc1ccc(Nc2nc(-c3ccccn3)nc3ccccc23)cc1	USP30 block 90, USP17 block 52, USP28 block 93
O=C(CN1CCn2c(cnc2C(F)(F)F)C1=O)Nc1ccc(F)cc1	none
O=C(CCc1nnc2n(Cc3ccccc3Cl)c(=O)c3ccccc3n12)NCc1ccccn1	USP30 block 65.2, USP17 block 44.6, USP28 block 36.4
Cc1ccccc1NC(=O)Nc1ccccc1OCc1cc(=O)n2cccc(C)c2n1	USP30 block 42.8, USP17 block 46.7
COc1ccc(-c2onc(C)c2C)cc1S(=O)(=O)NCc1ccc(F)cc1	none
Cc1[nH]c(C)c(S(=O)(=O)NC2CCCCC2)c1C(=O)N1CCCC1	none
Cc1cc(=O)[nH]c(Sc2c(-c3ccccc3)c3cc([N+](=O)[O-])ccc3[nH]c2=O)n1	none
O=C(CSc1n[nH]c(-c2ccc(F)cc2)n1)Nc1ccc(F)cc1	none
CCCCCCC(C)/C=C(C)/C=C/C(=O)N[C@H]1CC2(O[C@H]1O)[C@@H]1O[C@@H]1C(=O)[C@@H]1O[C@@H]12 (some centres not stated)	USP30 block 42, USP17 block 30
CCn1ccc2c(cc(C(=O)Nc3cc(F)ccc3F)n2C)c1=O	USP28 block 70 (no result: USP17 block)
O=c1[nH]c(=O)n(Cc2ccco2)c2c1CN(Cc1ccccc1)CN2	none
O=C(CC1C(=O)N(Cc2ccccc2)c2nc3ccccc3n21)Nc1ccccc1 (configuration not stated)	none
CCN1CCC2(CN(CC(C)C)CC23CCN(C(=O)c2cccnc2)CC3)C1=O (configuration not stated)	none
COc1cc(OC)cc(C(=O)Nc2ccc3oc(-c4ccc5ccccc5c4)nc3c2)c1	USP17 block 33.1
CC(=O)N1CC[C@@]2(C(=O)N3CCCC3)CCN(S(=O)(=O)c3cc(C)ccc3C)CC[C@@H]12	none
CN1C(=O)C(C)(C)c2cc(S(=O)(=O)NC(C(=O)N3CCc4ccccc43)c3ccccc3)ccc21 (configuration not stated)	none
O=C(NC1CC1)c1ccc(C2Nc3ccccc3S(=O)(=O)N2)cc1 (configuration not stated)	none
CC(C)CCn1c(=O)c2ccccc2n2c(CCC(=O)NCc3cccnc3)nnc12	none
O=C(COC(=O)c1ccccc1O)Nc1ccc2[nH]c(=O)[nH]c2c1	USP30 block 34
Cc1ccc(Nc2nc(N3CCN(c4ccc(F)cc4)CC3)nc3c2cnn3C)cc1	USP30 block 31.4
COc1ccc(OC)c(C(C(=O)NC2CCCCC2)N(C(=O)c2ccc3c(c2)OCCO3)c2ccc(C)cc2)c1 (configuration not stated)	USP30 block 41
Cc1ccc(S(=O)(=O)c2nnn3c2nc(NCc2ccc(F)cc2)c2ccccc23)cc1C	none
Cc1ccccc1CNC(=O)c1[nH]c(C)c(S(=O)(=O)N2CCCC2)c1C	none
CCc1noc(-c2ccc(OCC(=O)Nc3cc(C)cc(C)c3)cc2)n1	USP30 block 44
COc1ccc(CC(=O)NCC(c2ccc3c(c2)CCN3C)N2CCCC2)cc1 (configuration not stated)	none
Cn1ncc2c(Nc3ccc(F)cc3)nc(NC3CCCC3)nc21	none
Cc1nc(NCc2ccc(Cl)cc2)cc(-c2cncc(-c3cccs3)c2)n1	USP17 block 35
O=C(OCc1ccc(F)cc1)c1cc(-c2cccnc2)nc2ccccc12	none
O=C(COc1ccc2c(c1)OCO2)Nc1ccc(N2CCOCC2)cc1	none
Cc1cccc(NC(=O)CC2Nc3ccccc3OC2=O)c1 (configuration not stated)	USP17 block 40.5
O=C(OC(C(=O)c1c[nH]c2ccccc12)c1ccccc1)c1cccc(Oc2ccccc2)c1 (configuration not stated)	none
Cc1ccc(NC(=O)COC(=O)Cn2cnc3c2c(=O)n(C)c(=O)n3C)cc1	none
COc1ccc(N2CCN(C(=O)c3csc4c3CCC(C(C)(C)C)C4)CC2)cc1 (configuration not stated)	none
COc1ccc(-c2cc(C(=O)Nc3ccccc3F)on2)cc1	USP17 block 42
Cc1cc2n(n1)[C@@H](C(F)(F)F)C[C@@H](C1CCN(C(=O)Cc3sc(C)nc3C)CC1)N2	none
Cc1ccc(-c2c(NC(=O)c3cccs3)n(C)c3ccccc3c2=O)cc1	none
COc1ccccc1-c1nc(-c2nnn(Cc3cccc(F)c3)c2C)no1	USP28 block 56
